Here are results for 7 sequences from the supplement of paper PMC6555819.

What all share (assay): PBM binding z-score (relative to random genomic background probes); higher = stronger binding; sequences stand for … in GC…GCGATTGACAGCGTAGAATGAAGG
Assay [1] has as its system RARb homodimer (NR concentration 270 nM). The method, boiled down:
(§1)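 Regression normalization was applied to scanned fluorescence from custom Agilent 4×180K protein-binding microarrays. Before scanning, arrays were incubated 1 h with ligand-free nuclear receptor dimers, and binding was detected with antibodies against each partner (one per run). Binding z-scores use the random background probes as reference.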

The subject of assay [2] is RARg:RXRa (NR concentration 270 nM, RXRa partner concentration 90 nM). The method, boiled down: as §1
The subject of assay [3] is RARg homodimer (NR concentration 270 nM). The gist of the method:
as §1

In assay [4] the test system is RXRa DBDmut IVT, anti-RXR (DBD mutation: RXRa K156A/R161A, NR concentration 90 nM). The method, boiled down:
as §1

For assay [5], the system named is RXRa homodimer (NR concentration 180 nM). The gist of the method:
as §1

The subject of assay [6] is THRa:RXRa (NR concentration 90 nM, RXRa partner concentration 90 nM). The gist of the method: as §1
The test system of assay [7] is THRa homodimer (NR concentration 90 nM). The gist of the method: as §1
The test system of assay [8] is VDR homodimer (NR concentration 270 nM). The gist of the method: as §1

In the case of CGTCCAAGGTCAGCAGGTCTGTGAAAGCGACGTG, the PBM binding z-score in assay [1] came out at 3.23; in assay [2] it was 5.26; in assay [3] it was 6.07; in assay [4] it was 2.62; in assay [5] it was 3.69; in assay [6], 3.45. The PBM binding z-score stood at 1.82 in assay [7] and 1.65 in assay [8].
As to AGAGTGAGGTTATACGTAGATCAGGGAAGAAAGT, the PBM binding z-score in assay [1] was determined as 1.53; in assay [2] it was 1.82; in assay [3], 1.28; in assay [4], 1.38; in assay [5] it was 2.03; in assay [6], 2.21. In addition, the PBM binding z-score in assay [7] stood at 1.15; in assay [8], 1.41.
TCATATAGATAAAGGTGAAAGTCGAACGATATGA: the PBM binding z-score was found to be 1.08 in assay [1]; 1.29 in assay [2]; 1.2 in assay [3]; 1.18 in assay [4]; 1.9 in assay [5]; 0.819 in assay [6]. The PBM binding z-score in assay [7] was -0.268; in assay [8], -0.308.
In the case of GAAACGAGGGCATTCGAGTTGATAGCATGGCGAT, the PBM binding z-score in assay [1] is 0.628; in assay [2], 1.26; in assay [3], 1.38; in assay [4], 3.03; in assay [5], 1.09; in assay [6] it was 3.47. The results for the PBM binding z-score in assay [7] and in assay [8] were -0.43 and 3.34, respectively.
Regarding ATCTCTAGGTAAAGATCAGTGAAAGATCGATAGA, the PBM binding z-score was -0.585 in assay [1]; 0.367 in assay [2]; 0.528 in assay [3]; -0.253 in assay [4]; 0.257 in assay [5]; 0.044 in assay [6]. Besides, the PBM binding z-score in assay [7] is -0.362; in assay [8], -0.142.
As to AGTCGAAGTTCATCTAGGTAACGTAAGATATGCT, the PBM binding z-score in assay [1] was found to be 2.11; in assay [2], 2.84; in assay [3] it was 3.19; in assay [4], 3.88; in assay [5], 1.91; in assay [6], 2.31. Further, the PBM binding z-score in assay [7] is -0.00664; in assay [8], 3.81.
Turning to CTACCAAGGTGAAGAAGGTCGTTGATTACTATTC, the PBM binding z-score in assay [1] worked out at 1.74; in assay [2] it was 1.35; in assay [3], 1.07; in assay [4], 0.727; in assay [5] it was 1.34; in assay [6], 2.13. For the same sequence, the PBM binding z-score in assay [7] amounted to 0.885; in assay [8], 1.34.
